This note sets out measurements from PubChem BioAssay (NCATS).

The structures appear in SMILES notation. Inconclusive results are not listed. Values without a mark were called inactive. The source made the active and inactive calls. Calls come from the whole dose curve; as a rule, active = well fitted inhibition curve with a large enough effect; inconclusive = small, poorly fitted or top-dose-only effect; inactive = flat fitted curve, though single readings scatter.
% is set by controls: 0 for no effect and ±100 for the full control effect; potency is the fitted concentration of half-maximal effect.

Chain of Calcium and integrin-binding protein 1 (Homo sapiens) (Q99828 whole entry, looked up): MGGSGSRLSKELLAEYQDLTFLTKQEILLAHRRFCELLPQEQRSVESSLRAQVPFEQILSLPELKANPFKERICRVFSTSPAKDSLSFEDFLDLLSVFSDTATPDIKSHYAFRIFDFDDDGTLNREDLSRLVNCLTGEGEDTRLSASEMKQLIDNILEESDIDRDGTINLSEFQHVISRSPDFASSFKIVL

The target of this test is Calcium and integrin-binding protein 1 (Homo sapiens) (UniProt Q99828). Kind of test: Primary qHTS for Identification of Calcium Integrin Binding Protein 1 (CIB1) Competitor (AID 1508620).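 For activity change, negative = inhibition: GST tagged CIB1 binding a fluorescein labelled alphaIIb integrin peptide tracer; top concentration of the series differs between compounds.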 The settings on record: CIB1-GST / FITC-alphaIIb peptide fluorescence polarization; series mostly up to 114 µM; activity change, negative = inhibition: at the top concentration. In short, it runs like this:
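CIB1-GST (1 uM final) and compound incubated 15 min at room temperature before adding FITC-alphaIIb peptide tracer (100 nM final). Competition for binding read by fluorescence polarization (ex 480, em 540) after another 15 min at room temperature.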
(Quantitative high-throughput screening tests each substance at several concentrations.)
Turning to `CCC(C)C(=O)Oc1cc(C)ccc1C1(COC(=O)C(C)C)CO1` (centres undefined), the “activity change, negative = inhibition” value is 1.16% [at 57.7 µM].

For the compound `COc1cc(/C=C/C(=O)NCCn2c(C(F)(F)F)cc3ccccc32)cc(OC)c1OC`, the “activity change, negative = inhibition” value is 4.94%.

`C/C=C/CCC1Cc2cc(O)c(CCCC)c(O)c2C(=O)O1` (centres undefined): the “activity change, negative = inhibition” value was 3.06%.

`Cn1nc(C(C)(C)C)cc1C(=O)N[C@@H](Cc1cccc(Cl)c1)C(=O)NCC#N`: the “activity change, negative = inhibition” value is 0.38%.

Regarding `O=C(O)c1cccc(-c2ccc(-c3cn(C(=O)N4CCCCC4Cc4ccccc4)nn3)cc2)c1` (centres undefined), the “activity change, negative = inhibition” value was -9.42%.

As for `C=CC(C)(C)C12CC3C(=O)N4C(CC5(C(C)(C)C=C)c6ccccc6NC45)C(=O)N3C1Nc1ccccc12` (centres undefined), the “activity change, negative = inhibition” value is 1.8% [at 57.7 µM].

As for `COC(=O)C1=CO[C@@H](O[C@@H]2O[C@H](CO)[C@@H](O)[C@H](O)[C@H]2O)[C@H]2[C@@H]1C=C[C@]21C=C([C@H](C)OC(=O)/C=C/c2ccc(O)cc2)C(=O)O1`, the “activity change, negative = inhibition” value is -4.82% [at 30.2 µM].

With `O=C(NCCCNC(=O)c1ccc[nH]c1=O)c1cc(-c2ccccc2)on1`, the “activity change, negative = inhibition” value is 1.76%.

On to `Cc1cc(-c2nc(-c3ccc(OC(F)(F)F)cc3)no2)nn1Cc1ccnc(N2CCN(C3CC3)CC2)c1`, for which the “activity change, negative = inhibition” value was 2.08%.

On to `C[C@@H]1O[C@@H](O[C@H]2[C@H](OC(=O)[C@]34CCC(C)(C)C[C@H]3C3=CCC5[C@@]6(C)C[C@H](O)[C@H](O[C@@H]7O[C@H](CO)[C@@H](O)[C@H](O)[C@H]7O)[C@](CO)(C(=O)O)C6CC[C@@]5(C)[C@]3(C)C[C@H]4O)OC[C@H](O)[C@@H]2O)[C@H](O)[C@H](O)[C@H]1O[C@@H]1OC[C@@H](O)[C@H](O[C@@H]2OC[C@](O)(CO)[C@H]2O)[C@H]1O` (some centres undefined), for which the activity change, negative = inhibition was 3.47% [at 12.4 µM].

Regarding `S=C(c1ccc(-c2ccc(Cl)c(Cl)c2)o1)N1CCCCC1`, the “activity change, negative = inhibition” value is -2.09%.

As to `O=c1[nH]cnc2c([C@@H]3N[C@H](CO)[C@@H](O)[C@H]3O)c[nH]c12`, the “activity change, negative = inhibition” value was -1.75%.

On to `COc1ccc(CCc2nc3cc(-c4c(C)noc4C)ccc3n2CC(C)N2CCOCC2)cc1Cl` (centres undefined), for which the “activity change, negative = inhibition” value is 2.15%.

Consider `CC(=O)CC(=O)Nc1ccc(Cl)c(C(F)(F)F)c1`, for which the “activity change, negative = inhibition” value is 3.66%.

Turning to `O=c1[nH]c2cccc(N3CCN(Cc4ccc(-c5ccccc5)cc4)CC3)c2o1`, the “activity change, negative = inhibition” value was 4.06%.

On to `COC(=O)c1ccnc(-c2cc(C(=O)Nc3ccc(C4(N)CC4)cc3)ccn2)c1`, for which the “activity change, negative = inhibition” value is -1.96%.

As for `O=C(Nc1cccc2cccnc12)c1ccc(N2C(=O)[C@@H]3C4C=CC(C4)[C@@H]3C2=O)cc1`, the “activity change, negative = inhibition” value is -0.9%.

As to `C/C=C(\C)C(=O)O[C@H]1C=CC(=O)O[C@H]1/C=C/[C@@H](O)[C@H](C)O`, the “activity change, negative = inhibition” value is -0.665%.

Consider `C=C1C(=O)O[C@H]2/C=C(/C)[C@@H](OC(C)=O)C/C=C(\C)C[C@@H](OC(=O)/C(=C/C)COC(=O)/C(=C/C)CO)[C@@H]12`, for which the “activity change, negative = inhibition” value is -4.52% [at 57.7 µM].

With `CCNC(=O)c1noc(-c2cc(Cl)c(O)cc2O)c1-c1ccc(OC)cc1`, the “activity change, negative = inhibition” value was -6.55%.

Consider `CCCOc1ccc(CCc2nc3cc(-c4c(C)noc4C)ccc3n2CCN2CCOCC2)cc1`, for which the “activity change, negative = inhibition” value was -3.03%.

As to `C=C1C(=O)O[C@@H]2[C@H]1CC(=O)[C@H](C)[C@@](O)(C(=O)/C=C/C)[C@H]2OC(=O)C(C)CC` (some centres undefined), the “activity change, negative = inhibition” value is -10.3% [at 57.7 µM].

As to `CC1CC(=O)C2=C(C1)C1OC1C1(O)C2C(=O)c2cccc(O)c2C1O` (centres undefined), the “activity change, negative = inhibition” value was -5.78% [at 57.7 µM].

On to `Cn1c(CO)c(-c2ccccc2)c2cc([N+](=O)[O-])ccc21`, for which the “activity change, negative = inhibition” value is -5.94%.

On to `C=C1CCC2C(C)(C)CCCC2(C)C1CC/C(C)=C\CO` (centres undefined), for which the “activity change, negative = inhibition” value was 0.875%.

With `COC1=CC(=O)O/C1=C(/OC)[C@@H]1O[C@H]1c1ccccc1`, the “activity change, negative = inhibition” value was -10.2%.

`CC1CCCC[C@H]2C(=O)C=C[C@H](O)[C@@H]2CC(=O)O1` (some centres undefined): the Potency is 28.2 µM (active).

As to `NC(N)=N/N=C/c1ccccc1Cl`, the “activity change, negative = inhibition” value was -4.59%.

For `CC(=O)OC1CC2(C)C(CCC(C)C23Cc2c(O)cc(CO)c(C=O)c2O3)C(C)(C)C1O` (centres undefined), the “activity change, negative = inhibition” value was 1.28% [at 57.7 µM].

As to `CC(=O)OC1CC(C)(C(=O)O)CC2C3=CC(=O)C4C5(C)CCC(OC6OC(C(=O)O)C(O)C(O)C6OC6OC(C(=O)O)C(O)C(O)C6O)C(C)(C)C5CCC4(C)C3(C)CCC12C` (centres undefined), the “activity change, negative = inhibition” value is 0.64% [at 30.2 µM].

With `C/C=C(\C)C(=O)O[C@H]1C[C@](C)(O)[C@H]2CC=C(C)[C@H]2[C@@H]2OC(=O)[C@H](C)[C@H]21`, the “activity change, negative = inhibition” value is -4.35% [at 57.7 µM].

In the case of `CC(NCCCc1cccc(C(F)(F)F)c1)c1cccc2ccccc12` (centres undefined), the “activity change, negative = inhibition” value was 0.544% [at 57.7 µM].

Take `COc1cc(CCC2=NN=C(NC(=O)c3ccc(N4C[C@@H](C)N[C@@H](C)C4)cc3)C2)cc(OC)c1`: the “activity change, negative = inhibition” value was -8%.

Turning to `C=C1C(=O)O[C@@H]2C[C@H](C)[C@@H]3CC(=O)C(C)=C3C[C@H]12`, the “activity change, negative = inhibition” value is 2.78%.

`CC(=O)O[C@H]1CC[C@]2(C)[C@H]3CC[C@]4(C)Oc5oc(C)cc(=O)c5C[C@H]4[C@]3(C)CC[C@H]2C1(C)C`: the “activity change, negative = inhibition” value is 2.98% [at 57.7 µM].

As to `COc1cc(C(=O)NCC2(N(C)C)CCCC2)cc(OC)c1OCc1ccccc1`, the “activity change, negative = inhibition” value was 3.83%.

On to `C=C1C(=O)O[C@H]2C[C@@H](C)[C@@H]3CCC(=O)[C@@]3(C)C[C@H]12`, for which the “activity change, negative = inhibition” value is -1.91%.

Take `C=C1C(=O)O[C@@H]2/C=C(\C)CC/C=C(/C=O)[C@H](OC)[C@@H](OC(=O)C(C)C)[C@@H]12`: the “activity change, negative = inhibition” value is -4.26% [at 57.7 µM].

As to `CC[C@@H](C)Nc1cc(C(=O)NC2CC3CCC(C2)N3c2ccc(C(=O)C3CC3)cn2)c(C)cc1C(N)=O` (some centres undefined), the “activity change, negative = inhibition” value is -1.89%.
